Only some compounds are listed: those with a hit (about 2.6% of all), similar ones and a draw of the others.
Granule exo inh: lytic granule exocytosis inhibition. TALL-104 LAMP-1 surface exposure, flow cytometry; cells stimulated with thapsigargin and PMA. inhibition, % at 10 µM. hit rate 0.66% among 360,000. AID 651702;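 active = inhibition above about 55%, limit read from the data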
ABHD5 PLIN5 PPI: ABHD5-PLIN5 protein interaction inhibition; Q00G26+Q8WTS1; Split G. princeps luciferase complementation, luminescence, 4 h; inhibition, % at 4 µM; hit rate 0.78% among 360,000; AID 602281;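 active = inhibition above the mean inhibition across every tested compound plus 3 SD, cut at about 22% in these data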;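 note: 0% = DMSO only wells and the 100% control is not disclosed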
Target sequence (Q00G26 whole entry, looked up): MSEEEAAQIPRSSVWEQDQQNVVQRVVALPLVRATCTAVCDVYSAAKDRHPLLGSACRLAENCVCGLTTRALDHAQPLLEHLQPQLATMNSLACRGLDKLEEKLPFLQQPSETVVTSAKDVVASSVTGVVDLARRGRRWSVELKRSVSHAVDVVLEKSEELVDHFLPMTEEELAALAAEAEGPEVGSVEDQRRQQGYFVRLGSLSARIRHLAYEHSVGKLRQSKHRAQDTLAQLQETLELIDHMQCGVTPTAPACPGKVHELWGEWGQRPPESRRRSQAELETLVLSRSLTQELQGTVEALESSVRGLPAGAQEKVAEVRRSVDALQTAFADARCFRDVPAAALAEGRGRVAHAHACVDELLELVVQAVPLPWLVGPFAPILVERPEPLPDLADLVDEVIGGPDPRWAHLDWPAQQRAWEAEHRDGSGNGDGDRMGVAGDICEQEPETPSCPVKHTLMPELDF
Target sequence (Q8WTS1 whole entry, looked up): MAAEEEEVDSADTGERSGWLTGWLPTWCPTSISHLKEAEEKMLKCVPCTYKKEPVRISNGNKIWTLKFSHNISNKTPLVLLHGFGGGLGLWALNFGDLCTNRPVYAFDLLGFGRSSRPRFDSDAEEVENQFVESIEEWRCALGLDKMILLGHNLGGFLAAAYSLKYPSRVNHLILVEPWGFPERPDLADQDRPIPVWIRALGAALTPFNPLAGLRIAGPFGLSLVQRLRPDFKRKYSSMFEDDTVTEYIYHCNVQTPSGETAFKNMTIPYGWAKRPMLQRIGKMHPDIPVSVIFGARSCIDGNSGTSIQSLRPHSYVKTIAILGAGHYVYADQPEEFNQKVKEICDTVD
PfM18AAP inh-1: blocks P. falciparum M18 aspartyl aminopeptidase; recombinant PfM18AAP, H-Glu-NHMec fluorogenic cleavage; inhibition, % at 7.35 µM; hit rate 1.2% among 290,000; AID 1822;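 active = inhibition above the campaign mean inhibition over all tested compounds plus 3 SD, cut at about 28% in these data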;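 note: 0% = plate median of test compound wells and 100% = 2 mM ZnCl2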
Platelet DG rel: platelet dense granule release activity; human platelet-rich plasma, SFLLRN dense granule ATP release, luminescence; inhibition, %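 (compounds screened at 7.5 µM in platelet-rich plasma)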; hit rate 0.22% among 300,000;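 active = mean replicate score, as percent of positive control, at or above 50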
Rce1 inh: inhibitors of yeast Ras-converting enzyme | yeast membranes, quenched prenylated peptide cleavage fluorescence | calls only | hit rate 0.27% among 290,000 | AID 2563;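 active = fall in fluorescence gain of 50% or more versus controls, with final raw signal at or below 3038400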;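 note: plate controls were neutral control wells for no effect and wells lacking membranes for full effect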
PfM18AAP inh-2: PfM18AAP inhibition, confirmation; recombinant PfM18AAP, H-Glu-NHMec fluorogenic cleavage; shares compounds with PfM18AAP inh-1; hit rate 28% among 2,400; inhibition, % at 7.35 µM;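 active = mean inhibition over replicate wells above the hit cutoff set for the earlier primary screen, cut at about 29% in these data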;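 note: 0% = median of test compound wells and 100% = 2 mM ZnCl2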
CTSL1 confirm: Cathepsin L (human) inhibition, confirmation. shares compounds with PfM18AAP inh-1. purified cathepsin L1, Z-Leu-Arg-MCA fluorescence. inhibition, % at 5.96 µM. 2,400 tested, under 10 active. AID 2178;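 active = average inhibition across replicates above the hit cutoff set in the earlier primary screen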;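 note: 0% = median of test compound wells and 100% = Z-Phe-Ala-diazomethylketone 1 µM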
Active calls of the source: *; i = inactive; · = no result shown; + = active, no number.

SMILES | Granule exo inh | ABHD5 PLIN5 PPI | PfM18AAP inh-1 | Platelet DG rel | Rce1 inh | PfM18AAP inh-2 | CTSL1 confirm
O=c1[nH]c(/C=C/c2ccccc2F)nc2ccccc12 | 32 | 0 | 1 | 7 | i | · | ·
CC1CC(C)CN(S(=O)(=O)c2ccc(F)c(C(=O)NC3CCCCC3C)c2)C1 (stereo not given) | -6 | -4 | · | · | · | · | ·
CN(C)CCNc1nc2sc3c(c2c(=O)n1-c1ccccc1)CCCCC3 | 17 | 3 | 1 | -29 | i | · | ·
Clc1ccc(C2Nc3cccc4cccc(c34)N2)cc1 | 16 | -6 | 12 | 5 | i | · | ·
Cc1ccc2nc(/C(C#N)=C/c3ccc(O)c(O)c3)[nH]c2c1 | 5 | -2 | 60* | 4 | i | 36* | 4
CCN(CC)c1ccc(C(NC(=O)C(C)C)c2ccc3cccnc3c2O)cc1 (stereo not given) | -3 | 15 | · | · | · | · | ·
Cc1ccc(-c2c[n+](CC(=O)OCc3ccccc3)c3n2CCC3)cc1 | -9 | 2 | -3 | 11 | i | · | ·
O=[N+]([O-])c1ccccc1/C=C/C=N/n1c(-c2ccco2)n[nH]c1=S | -2 | 5 | 32* | 0 | i | -15 | -2
COC(=O)C1=C(C)NC(=S)NC1c1ccc(-c2cc(Cl)ccc2Cl)o1 (stereo not given) | -3 | 5 | 36* | 2 | i | -55 | 9
O=C(NC(=S)NNS(=O)(=O)c1ccccc1)c1ccc([N+](=O)[O-])cc1 | -2 | -13 | 50* | 18 | i | -9 | 4
Nc1nc(-c2ccco2)c(-c2ccco2)s1 | 10 | 20 | 38* | -61 | i | -49 | -4
COc1ccc(NC(=O)NNC(=O)c2ccc3ccccc3c2O)c(OC)c1 | 2 | -2 | 36* | -2 | i | 5 | 1
COc1ccc(C2C(C(C)=O)=C(C)N=c3s/c(=C\c4ccco4)c(=O)n32)c(OC)c1 (stereo not given) | 0 | 5 | 37* | -2 | i | -7 | 6
COc1ccc(OC)c(CCNC(=O)Cn2sc3nc(C)cc(C)c3c2=O)c1 | · | · | 51* | 43 | i | 19 | 0
CCOc1ccc(Nc2cc3n(c(=O)n2)CCc2cc(OC)c(OC)cc2-3)cc1 | 5 | 15 | 5 | 9 | i | · | ·
CC1=[N+](C)N(c2ccccc2)C(=O)C1N=Cc1ccccc1Cl (stereo not given) | 3 | -9 | 0 | 6 | · | · | ·
CCC(Oc1ccccc1)C(=O)Nc1ncc([N+](=O)[O-])s1 (stereo not given) | 2 | -3 | 3 | -4 | i | · | ·
COCCOC(=O)c1c(C)n(C)c2ccc(OC(=O)c3c(OC)cccc3OC)cc12 | -7 | -3 | 36* | -4 | i | -13 | -7
O=C(NC(CO)(CO)CO)c1coc(=O)c(Br)c1 | 0 | 2 | -1 | -5 | i | · | ·
O=S(=O)(c1ccc(N2CCOCC2)c(Cl)c1)N1CCOCC1 | 13 | -2 | -4 | -17 | i | · | ·
N#CC1=C(S)N(c2ccccc2)C2(CCCCC2)NC1=O | 21 | -11 | 3 | 4 | i | · | ·
O=C1/C(=C\c2ccccn2)SC(=S)N1c1ccc(S(=O)(=O)Nc2nccs2)cc1 | 6 | -15 | 36* | -1 | i | -21 | 1
CCN1CCN(C(=S)c2ccc(OC)cc2)CC1 | 1 | -1 | 45* | 2 | i | 13 | 1
CCc1c(-c2n[nH]c(=S)n2Cc2ccccc2)csc1C | 1 | -3 | 13 | 2 | i | · | ·
COc1ccc2c(-c3ccccc3)cc(N3CCOCC3)nc2c1 | -3 | -7 | 50* | -1 | i | -44 | 6
SMILES | Granule exo inh | ABHD5 PLIN5 PPI | PfM18AAP inh-1 | Platelet DG rel | Rce1 inh | PfM18AAP inh-2 | CTSL1 confirm
Cc1cn(C2CC(OC(=O)C(C)C)C(CO)O2)c(=O)[nH]c1=O (stereo not given) | 7 | 4 | · | · | · | · | ·
CC(C)(C)c1csc(NC(=O)CCS(=O)(=O)c2ccc(F)cc2)n1 | 4 | -6 | · | · | · | · | ·
CC(CC(=O)O)Nc1ccccc1O (stereo not given) | -4 | -7 | 38* | -2 | i | 8 | -1
O=C(CCC1CCCC1)NCCS(=O)(=O)N1CCN(c2ccc(F)cc2)CC1 | -3 | -5 | · | -5 | i | · | ·
Cc1nc2ccc(NC(=O)c3oc4ccc(F)cc4c3C)cc2s1 | 1 | 5 | · | · | · | · | ·
COc1cccc(C2C(C(=O)c3cccs3)=C(O)C(=O)N2c2cc(C)on2)c1 (stereo not given) | 0 | -13 | 35* | · | · | -36 | 2
COc1ccc(O)c(/C=N/NC(=S)NCCc2ccccc2)c1 | 33 | -4 | 24 | 8 | i | · | ·
CCc1ccc(C(=O)NNc2ccc(S(N)(=O)=O)cc2)cc1 | -1 | 2 | 35* | 5 | i | -10 | 1
COc1ccc(CN(C(=O)/C=C/C(=O)c2ccc(OC)cc2O)C(C(=O)NC2CCCCC2)c2ccncc2)cc1 (stereo not given) | 7 | 6 | -1 | 11 | i | · | ·
CCC(/C=C1\Sc2ccc(OC)cc2N1CCO)=C\c1sc2ccc(OC)cc2[n+]1CCO | -4 | 43* | 34* | · | · | -4 | 4
O=C(NCCc1ccc(O)c(O)c1)C1COc2ccccc2O1 (stereo not given) | 24 | 7 | 80* | 5 | i | 62* | 1
COc1ccc(/C(C)=N/Nc2nc3ccccc3nc2C)cc1 | -16 | -4 | 56* | -11 | i | -14 | 3
CCCCN(C)C(=O)c1nc2ccccn2c1CN1CCN(c2ncccn2)CC1 | -2 | 7 | 7 | 2 | i | · | ·
Cc1nn(C)cc1-c1n[nH]c(=S)n1-c1ccc(F)cc1 | -1 | 0 | 35* | -2 | i | -9 | -7
CC(=O)/C(=N/Nc1cccc(C)c1)N1CCOCC1 | -2 | -3 | 42* | 4 | i | -68 | 27*
O=C(CN1C(=O)NC2(CCCC2)C1=O)NCCC1=CCCCC1 | 8 | -1 | -1 | 12 | i | · | ·
O=C(N/N=C/c1c[nH]c2ccccc12)c1ccc(O)c(O)c1 | -6 | 6 | 70* | 2 | i | 50* | 2
Cc1cc(C(=O)CSc2nc(N)cc(N)n2)c(C)n1C1CC1 | 0 | -4 | 36* | -5 | i | -15 | 2
Nc1nc2ccccc2[nH]1 | -2 | 7 | -5 | 4 | i | · | ·
O=C(NNc1cccc(Cl)n1)Nc1cccc(C(F)(F)F)c1 | -1 | -3 | 54* | -7 | i | 37* | 1
COc1ccc(CN(C)CC2CCCN(CCc3ccccc3C)C2)cc1O (stereo not given) | 53 | 2 | -7 | 5 | i | · | ·
CN1CCN(C(=O)CCCN2C(=O)/C(=C/c3ccc(Cl)cc3)SC2=S)CC1 | 1 | -12 | · | · | · | · | ·
COc1cccc(CN(C)C(=O)c2cc(-c3cccs3)nc3ccccc23)c1 | 9 | -8 | 4 | -6 | i | · | ·
CCN(CC)CCCNC(=O)c1cn(C)c(=O)c2c1c1ccccc1n2C | -1 | 2 | 21 | -9 | i | · | ·
CCOC(=O)c1cnc(SSc2ncc(C(=O)OCC)c(N)n2)nc1N | 18 | -5 | 64* | 1 | i | 44* | 2
